From PubChem BioAssay
NPR1 activator = GC-A (human) enzyme activation; P16066; HEK293 GC-A cells, cGMP TR-FRET, EC30 ANP; 0% at EC30 ANP, 100% saturating ANP; activation, % at 10 µM; AID 1671463; hit rate 0.14% among 370,000; in the data active means activation above about 40%
ALR inh = blocks human ALR sulfhydryl oxidase activity. P55789. purified ALR, DTT oxidation, H2O2 HRP-luminol luminescence. inhibition, % (no concentration beside the values). hit rate 3.8% among 290,000. AID 485317;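 active means mean replicate inhibition above about 79%, with every replicate also reaching it, limit read from the data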
HDAC3 inhib = human HDAC3 inhibition | inhibition, % at 8.3 µM | AID 2718 | recombinant HDAC3, fluorogenic peptide/trypsin coupled, fluorescence | hit rate 0.15% among 320,000 | O15379; in the data active means inhibition above about 26%, passing the limit was not always enough
NPR2 activator = GC-B (human) receptor activation; P20594; HEK293-GC-B cells, CNP EC30, cGMP TR-FRET; 0% at EC30 CNP, 100% saturating CNP; activation, % at 10 µM; hit rate 0.11% among 370,000;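 active means activation at 10 µM reaching about 35% in either raw or pattern-adjusted values, limit read from the data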
Target sequence (P20594 whole entry, looked up): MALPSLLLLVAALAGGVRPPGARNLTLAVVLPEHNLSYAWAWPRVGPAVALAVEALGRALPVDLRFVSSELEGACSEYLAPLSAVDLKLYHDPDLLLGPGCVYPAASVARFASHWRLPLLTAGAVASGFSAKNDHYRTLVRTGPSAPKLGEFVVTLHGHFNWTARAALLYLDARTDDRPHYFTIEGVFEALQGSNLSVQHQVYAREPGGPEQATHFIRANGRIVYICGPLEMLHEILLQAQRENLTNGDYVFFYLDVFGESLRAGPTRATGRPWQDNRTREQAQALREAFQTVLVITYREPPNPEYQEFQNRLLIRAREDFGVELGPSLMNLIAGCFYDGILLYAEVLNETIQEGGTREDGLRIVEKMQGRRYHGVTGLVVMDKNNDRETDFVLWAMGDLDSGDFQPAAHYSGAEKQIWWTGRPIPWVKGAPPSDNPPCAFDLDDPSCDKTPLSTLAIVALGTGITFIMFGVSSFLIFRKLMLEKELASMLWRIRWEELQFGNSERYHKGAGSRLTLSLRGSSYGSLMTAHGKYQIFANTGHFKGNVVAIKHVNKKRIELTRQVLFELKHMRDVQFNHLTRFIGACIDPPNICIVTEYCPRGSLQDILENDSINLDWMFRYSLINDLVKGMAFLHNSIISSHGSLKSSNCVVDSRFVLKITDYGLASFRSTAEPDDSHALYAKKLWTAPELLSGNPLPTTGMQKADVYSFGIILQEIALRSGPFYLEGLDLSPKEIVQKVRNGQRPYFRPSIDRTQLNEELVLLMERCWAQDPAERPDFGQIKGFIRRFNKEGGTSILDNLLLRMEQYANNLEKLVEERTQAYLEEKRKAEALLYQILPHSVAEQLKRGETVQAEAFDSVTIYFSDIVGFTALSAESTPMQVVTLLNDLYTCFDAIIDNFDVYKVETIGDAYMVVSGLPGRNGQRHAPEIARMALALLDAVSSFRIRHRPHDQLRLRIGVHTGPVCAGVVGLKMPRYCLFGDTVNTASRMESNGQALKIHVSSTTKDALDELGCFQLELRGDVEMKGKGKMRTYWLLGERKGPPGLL
The depositor's hits bear a star. The entries come from a sample that favours hits as a whole.

`COc1ccc(-c2c(C)nn3c(Cl)c(C)c(C)nc23)cc1` gave NPR1 activator 4.1, ALR inh -1.0, HDAC3 inhib 2.7 and NPR2 activator 1.2.
`COc1cc(CNn2c(C)n[nH]c2=S)cc(Cl)c1OCC(=O)NC(C)(C)C` gave NPR1 activator -0.7, ALR inh 50.2, HDAC3 inhib 11.3 and NPR2 activator 0.8.
Screening C/C(=N\Nc1ccccc1)c1c(O)cc(C)oc1=O returned NPR1 activator -5.3, ALR inh 98.6*, HDAC3 inhib -2.3 and NPR2 activator -1.8.
`CCCN(CC(=O)Nc1ccccc1C)C(=O)c1ccc(C2SCCS2)cc1` gave NPR1 activator -0.9, ALR inh -9.7, HDAC3 inhib 80.3* and NPR2 activator -2.8.
`Nc1ccc(/C=C/C(=O)c2ccco2)cc1` gave NPR1 activator 0.7, ALR inh 98.9*, HDAC3 inhib 6.7 and NPR2 activator -11.1.
`COc1cc(C(=O)Nc2ccc3c(c2)CCCN3C(=O)c2ccco2)c([N+](=O)[O-])cc1OC` gave NPR1 activator 4.1, ALR inh -12.3, HDAC3 inhib 10.1 and NPR2 activator -3.8.
Screening COc1ccc(C(=O)Nc2ccc(N3CCCC3)cc2)cc1OC returned NPR1 activator -2.2, ALR inh 99.1*, HDAC3 inhib 4.9 and NPR2 activator -2.7.
Screening CCOC(=O)c1ccc(NC(=O)Cn2ncc(Cl)c(Cl)c2=O)cc1 returned NPR1 activator 60.7*, ALR inh 0.9 and NPR2 activator 24.7.
For Cc1cc(NS(=O)(=O)c2ccc(NC(=O)CSc3nnc(-c4ccncc4)n3Cc3ccco3)cc2)nc(C)n1 the results were NPR1 activator 0.6 and NPR2 activator -2.7.
`CCOC(=O)[C@]12CCCCC/C=C\1N(Cc1ccc(OC)cc1)C(=O)[C@H]2CC(=O)NCC12CC3CC(CC(C3)C1)C2` gave NPR1 activator -5.6 and NPR2 activator -1.1.
Screening CN(CC(=O)Nc1ccc(N2CCOCC2)cc1)CC(=O)Nc1ccccc1C#N returned NPR1 activator 1.8, ALR inh 41.1, HDAC3 inhib 5.1 and NPR2 activator -6.7.
For CC(=O)Nc1ccc(SC(C)C(=O)NC(N)=O)cc1 (centres undefined) the results were NPR1 activator 4.1, ALR inh 99.2*, HDAC3 inhib 2.1 and NPR2 activator 0.9.
Screening COC(=O)c1sc(N2C(=O)C(O)=C(C(=O)c3ccc(C)o3)C2c2ccc([N+](=O)[O-])cc2)nc1C (centres undefined) returned NPR1 activator 0.5, ALR inh 69.8, HDAC3 inhib -4.2 and NPR2 activator -3.4.
`COc1ccc(Cn2nnnc2CN2CCN(c3ccc(OC)cc3)CC2)cc1` gave NPR1 activator -0.3, ALR inh 19.5, HDAC3 inhib 1.7 and NPR2 activator 2.8.
For Cc1ccc(NC(=S)Nc2ccc3[nH]c(=O)[nH]c3c2)cc1C the results were NPR1 activator 1.2, ALR inh 90.0*, HDAC3 inhib -5.4 and NPR2 activator -3.2.
`O=C(NCCCN1CCCC1=O)c1cccc(NS(=O)(=O)c2ccc(Br)cc2)c1` gave NPR1 activator 2.0, ALR inh -1.9, HDAC3 inhib -3.2 and NPR2 activator 2.5.
`Cc1oc(-c2cccs2)nc1CS(=O)CC(=O)NCc1ccc2c(c1)OCO2` (centres undefined) gave NPR1 activator -4.0, ALR inh 28.2, HDAC3 inhib -2.1 and NPR2 activator -5.9.
For COc1ccc(-c2nc(CS(=O)(=O)CC(=O)NCCc3ccccc3)c(C)o2)cc1 the results were NPR1 activator -2.1, ALR inh -4.2, HDAC3 inhib 2.4 and NPR2 activator -4.7.
`COC(=O)c1ccc(NC(=O)c2cccc(Cl)c2)o1` gave NPR1 activator 3.6, ALR inh 92.8*, HDAC3 inhib 4.3 and NPR2 activator -6.8.
`O=C(CSc1nc2ccccc2s1)Nc1ccc(Cl)c(C(=O)O)c1` gave NPR1 activator 2.2, ALR inh 98.9*, HDAC3 inhib 4.4 and NPR2 activator 1.8.
Screening Cc1ccc(-c2nc(CS(=O)CC(=O)NCc3ccccn3)c(C)o2)cc1 (centres undefined) returned NPR1 activator 3.1, ALR inh 99.6*, HDAC3 inhib 0.8 and NPR2 activator -5.5.
`O=C(Nc1ccccc1O)c1ccc2c(c1)C(=O)N(Cc1ccco1)C2=O` gave NPR1 activator 0.1, ALR inh -6.9, HDAC3 inhib 40.8* and NPR2 activator 6.0.
CCCN(Cc1nnc(-c2ccccc2Cl)o1)C(=O)c1cc([N+](=O)[O-])cc([N+](=O)[O-])c1 was read as NPR1 activator -1.7, ALR inh -44.2, HDAC3 inhib -0.3 and NPR2 activator -3.2.
COCc1cc(=O)n2[nH]cc(-c3ccsc3)c2n1 was read as NPR1 activator -3.5, ALR inh 99.0*, HDAC3 inhib -30.2 and NPR2 activator -6.5.
For Cc1oc(-c2ccccc2Cl)nc1CS(=O)CC(=O)NCc1ccc2c(c1)OCO2 (centres undefined) the results were NPR1 activator 2.4, ALR inh 82.0*, HDAC3 inhib 3.5 and NPR2 activator -4.6.
`Cc1oc(-c2ccc(Cl)cc2)nc1CS(=O)CC(=O)NC1CCCCC1` (centres undefined) gave NPR1 activator 4.2, ALR inh 97.0*, HDAC3 inhib 5.6 and NPR2 activator 1.4.
For CCOc1cc(C=O)ccc1OCc1cc(=O)n2cc(C)ccc2n1 the results were NPR1 activator -6.3, HDAC3 inhib -0.7 and NPR2 activator -0.7.
For COc1ccc(C(=O)Nc2ccc(S(=O)(=O)NC(C)=O)cc2)cc1[N+](=O)[O-] the results were NPR1 activator -2.3, ALR inh 99.0*, HDAC3 inhib 2.7 and NPR2 activator -0.5.
Cc1cc2c(ncn2Cc2ccccc2)c(N)c1C was read as NPR1 activator 2.1, ALR inh 93.5*, HDAC3 inhib 2.7 and NPR2 activator -1.8.
Screening CCN1CCN(c2ccc(S(=O)(=O)N3CCOCC3)cc2NC(=O)C(C)Oc2ccc(Cl)cc2)CC1 (centres undefined) returned NPR1 activator 2.2, ALR inh -1.4 and NPR2 activator 3.2.
COc1ccc(NC(=O)CCc2nnc3ccc(N4CCC(C)CC4)nn23)cc1 was read as NPR1 activator -6.3, ALR inh -11.3, HDAC3 inhib 1.5 and NPR2 activator -5.9.
For COC1=C(C)C(O)=C(C(=O)/C=C/c2ccccc2)C(=O)C1(C)C the results were NPR1 activator 1.1, ALR inh 97.5*, HDAC3 inhib -1.7 and NPR2 activator 7.8.
Screening O=C(O)c1ccc(O)c(O)c1 returned NPR1 activator 5.7, ALR inh 98.0*, HDAC3 inhib 1.1 and NPR2 activator 5.4.
For COC(=O)c1cc2c(c3c4cc(C)ccc4n(S(=O)(=O)c4ccc(C)cc4)c13)C(=O)N(Cc1ccccc1OC)C2 the results were NPR1 activator 3.6 and NPR2 activator 1.5.
`C=CCOc1ccc(CNc2ccc3[nH]c(=O)[nH]c3c2)cc1` gave NPR1 activator -4.6, ALR inh 99.4*, HDAC3 inhib 0.3 and NPR2 activator -9.7.
`COc1ccc(NC(=O)c2cc3ccccc3cc2OC)cc1` gave NPR1 activator -1.4, ALR inh -0.3, HDAC3 inhib -3.1 and NPR2 activator -2.6.
CCN1Cc2nnn(Cc3ccccc3)c2-c2cc(F)ccc2S1(=O)=O was read as NPR1 activator -6.8 and NPR2 activator 3.4.
